IDE exosite FP: exo-site inhibitors of human insulin-degrading enzyme. purified IDE, FL-6b probe fluorescence polarization; hits give low values. P14735. z-score at 20 µM. 17,000 tested, 6.3% active;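 active = z-score of -3 or lower, meaning strong loss of probe binding signal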;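 note: His-tagged human IDE residues 42-1019 made in E. coli with 30 nM FL-6b probe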
Target sequence (P14735 42-1019 limits assumed): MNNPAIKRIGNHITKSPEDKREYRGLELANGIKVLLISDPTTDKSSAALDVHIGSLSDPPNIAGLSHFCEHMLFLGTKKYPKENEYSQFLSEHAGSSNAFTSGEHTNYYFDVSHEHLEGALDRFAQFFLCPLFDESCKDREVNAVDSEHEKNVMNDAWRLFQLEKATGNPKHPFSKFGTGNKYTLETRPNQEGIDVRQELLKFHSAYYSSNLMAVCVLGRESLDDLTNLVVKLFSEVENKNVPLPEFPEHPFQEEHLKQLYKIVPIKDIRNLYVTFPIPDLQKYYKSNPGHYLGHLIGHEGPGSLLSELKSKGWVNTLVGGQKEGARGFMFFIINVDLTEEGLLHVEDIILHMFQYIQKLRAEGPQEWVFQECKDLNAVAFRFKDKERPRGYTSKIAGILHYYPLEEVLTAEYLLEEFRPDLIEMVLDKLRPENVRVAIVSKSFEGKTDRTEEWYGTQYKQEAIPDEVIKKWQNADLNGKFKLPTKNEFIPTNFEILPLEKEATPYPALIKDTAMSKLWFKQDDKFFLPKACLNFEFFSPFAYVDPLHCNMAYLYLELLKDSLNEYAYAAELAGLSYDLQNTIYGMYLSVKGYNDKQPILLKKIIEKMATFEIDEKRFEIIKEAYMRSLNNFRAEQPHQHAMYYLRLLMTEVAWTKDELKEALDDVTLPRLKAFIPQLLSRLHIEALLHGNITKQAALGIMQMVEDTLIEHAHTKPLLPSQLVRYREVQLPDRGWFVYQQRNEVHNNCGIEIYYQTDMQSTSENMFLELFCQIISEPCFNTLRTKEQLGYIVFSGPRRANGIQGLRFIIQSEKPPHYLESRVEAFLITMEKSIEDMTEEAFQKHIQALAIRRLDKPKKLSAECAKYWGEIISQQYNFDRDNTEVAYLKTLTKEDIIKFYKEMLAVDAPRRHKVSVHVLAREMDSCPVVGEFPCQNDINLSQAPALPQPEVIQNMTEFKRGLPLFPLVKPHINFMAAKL
Active calls of the source: *. Only a selection was taken, and hits are over-represented in it overall.

SMILES | IDE exosite FP
O=C1CN(S(=O)(=O)Cc2ccccc2)C[C@H]2[C@H](c3ccc(C#Cc4ccccc4)cc3)[C@@H](CO)N12 | 0.579
Cc1ccccc1-c1ccc([C@H]2[C@H]3CN(C(=O)Nc4ccc(F)cc4)CCCCN3[C@H]2CO)cc1 | 3.39
O=C(Nc1ccccc1F)N1CC(=O)N2[C@H](CO)[C@H](c3ccc(-c4ccccc4)cc3)[C@@H]2C1 | -0.514
CCC(=O)N1CCCCN2[C@H](CO)[C@@H](c3ccc(C#Cc4cccnc4)cc3)[C@@H]2C1 | -5.19*
C[C@@H](O)C#Cc1ccc([C@H]2[C@H]3CN(C(=O)c4ccc(F)cc4)CCCCN3[C@H]2CO)cc1 | 0.3
N#C[C@H]1[C@H](c2ccc(C#Cc3ccccc3F)cc2)[C@H](CO)N1C(=O)C1CC1 | -1.25
C/C=C/c1ccc([C@@H]2[C@@H](CO)N(Cc3cccc(F)c3)C23CN(C(C)=O)C3)cc1 | 0.2
N#C[C@@H]1[C@H](c2ccccc2C2=CCCC2)[C@@H](CO)N1C(=O)CN1CCOCC1 | 3.85
CN(C)C(=O)c1cccc(-c2ccc(C3[C@@H]4CN(C(=O)c5cnccn5)C[C@H]3N4)cc2)c1 (some centres not stated) | 0.0918
CS(=O)(=O)N1Cc2cc(C(=O)NCC3CC3)nc(-c3cccc(-c4cncnc4)c3)c2[C@@H]1CCO | 0.374
Cc1ccc(-c2ccccc2[C@@H]2[C@@H](C#N)N(C(=O)Cc3cccnc3)[C@@H]2CO)cc1 | 2.39
COc1ccc(S(=O)(=O)N2CCCCN3[C@H](CO)[C@@H](c4ccc(C#CC5CC5)cc4)[C@@H]3C2)cc1 | 2.71
CCC(=O)N1CCCCN2[C@@H](CO)[C@H](c3ccc(/C=C/c4ccccc4)cc3)[C@@H]2C1 | -7.23*
CN(C)CC(=O)N1CC(=O)N2[C@H](CO)[C@@H](c3ccc(/C=C/c4ccccc4)cc3)[C@H]2C1 | -5.64*
O=C(C1CCCCC1)N1C[C@@H]2N[C@H](C1)C2c1ccc(-c2ccccc2F)cc1 (some centres not stated) | 0.623
COc1ccccc1-c1ccc([C@H]2[C@H](C#N)N(C(=O)CN(C)C)[C@H]2CO)cc1 | -14.1*
COc1ccc2c3c([nH]c2c1)[C@H](CO)N(S(C)(=O)=O)CC31CCN(C(=O)Nc2ccccc2)CC1 | 0.708
N#C[C@@H]1N[C@@H](CO)[C@H]1c1ccc(C#Cc2ccc(F)cc2)cc1 | 1.14
COc1ccc2c3c([nH]c2c1)[C@@H](CO)N(C(=O)c1cccc(F)c1)CC31CN(C(=O)CC2CC2)C1 | -0.267
O=C(c1ccc(F)cc1)N1CC(=O)N2[C@@H](CO)[C@H](c3ccc(C#CC4CC4)cc3)[C@@H]2C1 | -0.685
COc1ccc(C#Cc2cccc(-c3nc(C(=O)N4CCN(Cc5ccccc5)CC4)cc4c3[C@H](CCO)N(S(=O)C(C)(C)C)C4)c2)cc1OC (some centres not stated) | 1.45
CCCNC(=O)N1CC2(CCN(S(=O)(=O)CC)CC2)c2c([nH]c3cc(OC)ccc23)[C@@H]1CO | -1.89
COCC#Cc1ccc([C@H]2[C@@H](CO)N3CCCCN(C(=O)Nc4cc(F)ccc4F)C[C@H]23)cc1 | -0.304
CC(C)(O)C#Cc1ccc([C@@H]2[C@H](CO)N3CCCCN(C(=O)c4cccnc4)C[C@@H]23)cc1 | 0.937
O=C(C1CCC1)N1CC(=O)N2[C@@H](CO)[C@H](c3ccc(-c4cccnc4)cc3)[C@@H]2C1 | 1.11
SMILES | IDE exosite FP
OC[C@H]1[C@@H](c2ccc(-c3ccccc3F)cc2)[C@H]2CN(Cc3ccncc3)CCCCN21 | -2.34
CCC(=O)N1CC(=O)N2[C@@H](CO)[C@H](c3ccc(-c4ccccc4F)cc3)[C@@H]2C1 | 0.654
C[C@H](CO)N1C[C@H](C)[C@@H](CN(C)C(=O)NC2CCCC2)Oc2cc(-c3cncnc3)ccc2S1(=O)=O | -0.316
CCC(=O)N1CC(=O)N2[C@H](CO)[C@H](c3ccc(C#CCc4ccccc4)cc3)[C@@H]2C1 | -5.83*
N#C[C@H]1[C@@H](c2ccc(C3=CCCCC3)cc2)[C@@H](CO)N1C(=O)C1CCOCC1 | 2.15
C/C=C/c1ccccc1[C@@H]1[C@H](C#N)N(C(=O)c2cccnc2)[C@H]1CO | -1.02
OC[C@H]1[C@H](c2ccc(-c3ccccc3)cc2)[C@H]2CN(Cc3ccccn3)CCCCN21 | -1.8
CN(C)C(=O)c1cccc(-c2ccc([C@@H]3[C@@H](CO)N4C(=O)CN(C(=O)C5CCCCC5)C[C@@H]34)cc2)c1 | 2.76
CC(=O)N(C)C[C@@H]1[C@@H](c2ccc(C3=CCCCC3)cc2)[C@@H](CO)N1CC1CC1 | 2.76
CCCC#Cc1ccc([C@@H]2[C@@H](CO)N3C(=O)CN(C(=O)NCCC)C[C@H]23)cc1 | 3.23
CCCC#Cc1ccc([C@H]2[C@@H](CO)N3C(=O)CN(C(=O)CN4CCOCC4)C[C@H]23)cc1 | 2.28
CS(=O)(=O)N1CCCCN2[C@@H](CO)[C@H](c3ccc(Br)cc3)[C@@H]2C1 | 2.78
CN1C(=O)c2cc(NC(=O)c3cnccn3)ccc2OC[C@@H]2O[C@@H](CC(=O)NCC3CCCCC3)CC[C@H]21 | -0.0285
Cc1ccccc1-c1ccc([C@H]2[C@H](CO)N3C(=O)CN(S(C)(=O)=O)C[C@@H]23)cc1 | -1.37
CO[C@H]1CN(C)C(=O)c2ccc(NC(=O)Nc3ccccc3)cc2OC[C@@H](C)N(C(=O)CC2CC2)C[C@H]1C | 0.522
COc1ccc(-c2ccc([C@H]3[C@@H](CO)N(C(=O)C4CCC4)[C@H]3C#N)cc2)cc1 | 2.67
NCC[C@H]1CC[C@H](NC(=O)NC2CCCCC2)[C@H](CO)O1 | -1.46
N#C[C@H]1[C@H](c2ccccc2)[C@H](CO)N1S(=O)(=O)c1ccc(-c2ccccc2)cc1 | -0.541
c1cncc(CN2C[C@@H]3N[C@H](C2)C3c2ccc(-c3cccnc3)cc2)c1 (some centres not stated) | 1.81
O=C(C[C@@H]1CC[C@H]2[C@@H](COC[C@@H](O)CN2CC2CCOCC2)O1)NCC1CCCCC1 | 1.06
CN(C)CC#Cc1ccc([C@H]2[C@H]3CN(C(=O)Cc4cccnc4)CC(=O)N3[C@H]2CO)cc1 | 0.738
Cc1ccccc1-c1ccc(C2[C@@H]3CN(S(=O)(=O)c4ccccc4)C[C@H]2N3)cc1 (some centres not stated) | -10.1*
CS(=O)(=O)N1[C@@H](C#N)[C@@H](c2ccc(C#CC3CC3)cc2)[C@@H]1CO | 4.67
O=C1CCCCn2nncc2COC[C@H](Cc2ccccc2)N1 | -0.905
O=C1CN(Cc2ccc(F)cc2)C[C@@H]2[C@H](c3ccc(-c4ccccc4)cc3)[C@H](CO)N12 | 0.991
SMILES | IDE exosite FP
Cc1noc(C)c1NC(=O)N[C@H]1C=C[C@H](CC(=O)Nc2ccc(-c3ccccc3)cc2)O[C@H]1CO | -0.58
Cc1cccc(-c2ccc([C@H]3[C@@H](CO)N4C(=O)CN(C(=O)c5cnccn5)C[C@H]34)cc2)c1 | -12.5*
COc1ccc2c3c(n(C)c2c1)[C@@H](CO)N(C)CC31CCN(C(=O)c2cccnc2)CC1 | 0.137
Cc1ccccc1-c1ccc([C@H]2[C@@H](CO)N3CCCCN(C(=O)NC4CCCC4)C[C@@H]23)cc1 | -19.3*
CCS(=O)(=O)N1CCCCN2[C@H](C1)[C@@H](c1ccc(C#Cc3ccccc3OC)cc1)[C@@H]2CO | -9.45*
OC[C@H]1[C@H](c2ccc(Br)cc2)[C@@H]2CN(Cc3cncnc3)CCCCN12 | 2.8
Cn1cnc(S(=O)(=O)N2CCCCN3[C@@H](CO)[C@H](c4ccc(-c5ccccc5F)cc4)[C@@H]3C2)c1 | 0.109
Cc1ccccc1-c1ccc([C@H]2[C@H](CO)N3CCCCN(S(C)(=O)=O)C[C@@H]23)cc1 | -4.62*
N#C[C@@H]1[C@@H](c2ccc(C#Cc3ccccc3F)cc2)[C@@H](CO)N1C(=O)C1CC1 | -1.6

Assay outcomes as filed in PubChem BioAssay.
